# Data published in paper PMC7862700, “An all-to-all approach to the identification of sequence-specific readers for epigenetic DNA modifications on cytosine”.
# How the values were obtained:
# Test in all cases: DAPPL (digital affinity profiling via proximity ligation, sequencing); 10 mM Tris-HCl pH 7.5, 50 mM NaCl, 1 mM DTT, 4% glycerol, room temperature, 30 min; GST-TFs on glutathione beads, 16-mer random dsDNA library, 0.1% formaldehyde crosslink after washing; high values mean tight binding
# FLI1 = target: T1, FLI1 (Homo sapiens, UniProt Q01543 1-452); settings: protein: recombinant; tags: N-terminal GST; dsDNA, one strand shown
# T1 sequence: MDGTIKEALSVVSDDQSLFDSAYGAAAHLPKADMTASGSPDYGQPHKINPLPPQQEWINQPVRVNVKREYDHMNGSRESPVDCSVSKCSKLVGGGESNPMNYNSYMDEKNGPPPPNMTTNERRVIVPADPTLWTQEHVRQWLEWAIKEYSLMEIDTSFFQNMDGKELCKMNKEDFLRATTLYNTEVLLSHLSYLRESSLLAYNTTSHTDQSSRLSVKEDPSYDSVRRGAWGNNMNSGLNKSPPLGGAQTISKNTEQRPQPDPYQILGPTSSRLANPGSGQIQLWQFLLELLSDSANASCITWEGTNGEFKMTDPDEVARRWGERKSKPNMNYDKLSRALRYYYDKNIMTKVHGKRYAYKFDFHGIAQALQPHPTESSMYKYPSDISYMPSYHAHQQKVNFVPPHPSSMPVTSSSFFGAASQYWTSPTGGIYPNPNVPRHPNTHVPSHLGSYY
# Method in brief: (§1)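 Beads coated with glutathione captured GST-fused human transcription factors that had been expressed in yeast, and the factors were then given DNA barcodes and pooled with a tag-only sample. The pools were incubated with 200 nmole of a random double-stranded 16-mer DNA library in Tris/NaCl/DTT/glycerol buffer for 30 min at room temperature, washed, crosslinked with 0.1% formaldehyde and proximity-ligated with BsaI/T4 ligase at 37 °C for 1 h. PCR amplification and Illumina NextSeq500 sequencing came last. Binding signal is each hexamer's read frequency for a factor divided by its frequency for the tag-only sample.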
# ELK1 = target: T2, ELK1 (Homo sapiens, UniProt P19419 1-428); settings: protein: recombinant; tags: N-terminal GST; dsDNA, one strand shown
# T2 sequence: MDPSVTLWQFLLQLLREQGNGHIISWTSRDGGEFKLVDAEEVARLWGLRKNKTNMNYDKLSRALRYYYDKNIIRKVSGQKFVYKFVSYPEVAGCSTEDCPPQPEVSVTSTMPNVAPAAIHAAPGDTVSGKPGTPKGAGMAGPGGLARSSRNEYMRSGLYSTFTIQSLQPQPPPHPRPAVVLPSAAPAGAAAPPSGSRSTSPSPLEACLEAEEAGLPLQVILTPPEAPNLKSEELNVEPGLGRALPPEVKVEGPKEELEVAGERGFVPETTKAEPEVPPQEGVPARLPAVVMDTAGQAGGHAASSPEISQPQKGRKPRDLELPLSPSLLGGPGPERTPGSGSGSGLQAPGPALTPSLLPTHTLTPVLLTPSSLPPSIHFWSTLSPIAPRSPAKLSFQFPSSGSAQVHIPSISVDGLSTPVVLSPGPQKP
# Method in brief: as §1
# GABPA = target: T3, GABPA (Homo sapiens, UniProt Q06546 1-454); settings: protein: recombinant; tags: N-terminal GST; dsDNA, one strand shown
# T3 sequence: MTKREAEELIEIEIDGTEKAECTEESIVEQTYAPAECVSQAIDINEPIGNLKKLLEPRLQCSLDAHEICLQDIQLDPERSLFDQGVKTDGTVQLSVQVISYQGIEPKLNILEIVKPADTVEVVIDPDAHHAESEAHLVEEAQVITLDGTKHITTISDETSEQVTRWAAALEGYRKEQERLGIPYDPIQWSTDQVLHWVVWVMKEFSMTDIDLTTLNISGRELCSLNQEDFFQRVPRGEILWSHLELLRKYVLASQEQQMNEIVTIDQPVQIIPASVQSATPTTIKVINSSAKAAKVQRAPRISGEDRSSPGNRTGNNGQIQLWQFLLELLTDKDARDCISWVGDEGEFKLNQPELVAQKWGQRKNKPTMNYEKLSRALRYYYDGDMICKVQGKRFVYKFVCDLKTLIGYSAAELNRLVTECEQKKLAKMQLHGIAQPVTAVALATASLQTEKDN
# Method in brief: as §1
# ERG = target: T4, ERG (Homo sapiens, UniProt P11308 1-479); settings: protein: recombinant; tags: N-terminal GST; dsDNA, one strand shown
# T4 sequence: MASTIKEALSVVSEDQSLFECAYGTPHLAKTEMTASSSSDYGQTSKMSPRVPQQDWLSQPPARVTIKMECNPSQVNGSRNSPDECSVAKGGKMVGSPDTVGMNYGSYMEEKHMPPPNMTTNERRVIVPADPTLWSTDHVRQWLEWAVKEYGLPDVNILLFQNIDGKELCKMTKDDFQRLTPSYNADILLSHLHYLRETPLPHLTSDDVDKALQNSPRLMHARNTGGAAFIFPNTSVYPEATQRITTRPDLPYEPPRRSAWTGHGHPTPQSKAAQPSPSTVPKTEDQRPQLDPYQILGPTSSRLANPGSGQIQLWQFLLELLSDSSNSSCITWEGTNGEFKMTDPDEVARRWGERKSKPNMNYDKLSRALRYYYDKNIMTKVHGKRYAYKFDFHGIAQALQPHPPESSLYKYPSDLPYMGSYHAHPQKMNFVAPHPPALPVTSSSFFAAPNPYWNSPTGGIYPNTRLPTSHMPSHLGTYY
# Method in brief: as §1
# ELF1 = ELF1 (Homo sapiens, UniProt P32519 1-619); settings: protein: recombinant; tags: N-terminal GST; dsDNA, one strand shown
# ELF1, sequence (P32519 whole entry): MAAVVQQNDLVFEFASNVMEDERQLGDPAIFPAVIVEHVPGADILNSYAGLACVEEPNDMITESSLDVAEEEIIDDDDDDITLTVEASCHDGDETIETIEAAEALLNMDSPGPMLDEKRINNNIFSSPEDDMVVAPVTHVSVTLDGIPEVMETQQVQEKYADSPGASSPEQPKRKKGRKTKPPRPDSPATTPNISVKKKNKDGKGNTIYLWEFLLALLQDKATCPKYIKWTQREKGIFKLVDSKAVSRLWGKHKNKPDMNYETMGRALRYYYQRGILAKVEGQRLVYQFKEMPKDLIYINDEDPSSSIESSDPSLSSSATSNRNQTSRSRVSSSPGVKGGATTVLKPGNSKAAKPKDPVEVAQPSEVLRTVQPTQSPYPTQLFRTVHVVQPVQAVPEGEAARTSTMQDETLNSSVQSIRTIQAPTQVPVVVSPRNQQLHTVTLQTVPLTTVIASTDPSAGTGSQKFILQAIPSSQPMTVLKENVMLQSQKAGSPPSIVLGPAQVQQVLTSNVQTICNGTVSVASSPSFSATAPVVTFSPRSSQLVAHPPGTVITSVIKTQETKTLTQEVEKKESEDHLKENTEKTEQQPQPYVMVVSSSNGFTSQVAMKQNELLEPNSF
# Method in brief: as §1
# EHF = target: T5, EHF (Homo sapiens, UniProt Q9NZC4 1-300); settings: protein: recombinant; tags: N-terminal GST; dsDNA, one strand shown
# T5 sequence: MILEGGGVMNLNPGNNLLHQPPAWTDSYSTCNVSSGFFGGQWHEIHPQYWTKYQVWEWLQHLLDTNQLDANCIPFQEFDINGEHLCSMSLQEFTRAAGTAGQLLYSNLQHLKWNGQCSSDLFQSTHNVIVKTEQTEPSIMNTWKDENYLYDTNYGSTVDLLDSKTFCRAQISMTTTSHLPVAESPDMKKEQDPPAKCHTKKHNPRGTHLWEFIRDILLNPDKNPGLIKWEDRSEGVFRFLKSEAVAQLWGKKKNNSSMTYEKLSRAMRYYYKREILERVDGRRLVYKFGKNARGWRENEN
# Method in brief: as §1
# SPI1 = SPI1 (Homo sapiens, UniProt P17947 1-270); settings: protein: recombinant; tags: N-terminal GST; dsDNA, one strand shown
# Method in brief: as §1
# SPIB = SPIB (Homo sapiens, UniProt Q01892 1-262); settings: protein: recombinant; tags: N-terminal GST; dsDNA, one strand shown
# SPIB, sequence (Q01892 whole entry): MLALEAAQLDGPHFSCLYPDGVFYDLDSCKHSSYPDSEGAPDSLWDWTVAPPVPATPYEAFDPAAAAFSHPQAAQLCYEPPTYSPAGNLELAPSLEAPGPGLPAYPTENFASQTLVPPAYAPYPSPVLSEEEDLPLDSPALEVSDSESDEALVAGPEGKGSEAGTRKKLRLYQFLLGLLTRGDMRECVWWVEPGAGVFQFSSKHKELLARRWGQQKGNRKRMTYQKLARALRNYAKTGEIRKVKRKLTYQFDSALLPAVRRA
# Method in brief: as §1
# ELK3 = target: T6, ELK3 (Homo sapiens, UniProt P41970 1-407); settings: protein: recombinant; tags: N-terminal GST; dsDNA, one strand shown
# T6 sequence: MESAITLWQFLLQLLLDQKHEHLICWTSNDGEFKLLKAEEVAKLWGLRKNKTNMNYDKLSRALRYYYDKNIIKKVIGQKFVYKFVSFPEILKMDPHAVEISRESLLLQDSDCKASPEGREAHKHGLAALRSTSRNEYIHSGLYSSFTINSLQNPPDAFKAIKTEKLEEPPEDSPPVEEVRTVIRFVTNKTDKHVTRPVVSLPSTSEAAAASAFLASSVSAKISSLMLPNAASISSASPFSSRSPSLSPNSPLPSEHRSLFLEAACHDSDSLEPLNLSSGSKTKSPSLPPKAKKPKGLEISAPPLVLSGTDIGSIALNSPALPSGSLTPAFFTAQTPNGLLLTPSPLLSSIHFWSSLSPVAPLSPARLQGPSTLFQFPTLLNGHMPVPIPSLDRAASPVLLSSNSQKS
# Method in brief: as §1
# FEV = target: T7, FEV (Homo sapiens, UniProt Q99581 1-238); settings: protein: recombinant; tags: N-terminal GST; dsDNA, one strand shown
# T7 sequence: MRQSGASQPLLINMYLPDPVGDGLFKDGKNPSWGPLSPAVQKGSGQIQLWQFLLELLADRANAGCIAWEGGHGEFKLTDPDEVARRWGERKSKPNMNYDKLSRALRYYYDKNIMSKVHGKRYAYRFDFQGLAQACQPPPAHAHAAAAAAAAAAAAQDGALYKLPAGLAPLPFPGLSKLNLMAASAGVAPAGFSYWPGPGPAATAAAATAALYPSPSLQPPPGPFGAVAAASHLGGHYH
# Method in brief: as §1
# ETV5 = ETV5 (Homo sapiens, UniProt P41161 1-510); settings: protein: recombinant; tags: N-terminal GST; dsDNA, one strand shown
# ETV5, sequence (P41161 whole entry): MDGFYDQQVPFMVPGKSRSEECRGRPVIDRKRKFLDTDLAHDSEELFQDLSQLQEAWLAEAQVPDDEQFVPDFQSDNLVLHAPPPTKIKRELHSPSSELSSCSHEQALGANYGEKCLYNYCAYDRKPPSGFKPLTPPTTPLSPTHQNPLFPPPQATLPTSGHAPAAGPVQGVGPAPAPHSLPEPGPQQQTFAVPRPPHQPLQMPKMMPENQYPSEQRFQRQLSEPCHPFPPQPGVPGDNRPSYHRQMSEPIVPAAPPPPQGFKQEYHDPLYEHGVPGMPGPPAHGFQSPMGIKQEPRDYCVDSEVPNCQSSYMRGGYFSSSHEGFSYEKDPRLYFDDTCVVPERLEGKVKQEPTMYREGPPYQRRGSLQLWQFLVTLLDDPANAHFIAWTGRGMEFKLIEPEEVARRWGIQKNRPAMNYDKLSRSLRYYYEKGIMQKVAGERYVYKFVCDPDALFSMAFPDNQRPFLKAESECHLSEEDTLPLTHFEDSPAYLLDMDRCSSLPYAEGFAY
# Method in brief: as §1
# HSF1 = HSF1 (Homo sapiens, UniProt Q00613 1-529); settings: protein: recombinant; tags: N-terminal GST; chain copies: 3; dsDNA, one strand shown
# HSF1, sequence (Q00613 whole entry): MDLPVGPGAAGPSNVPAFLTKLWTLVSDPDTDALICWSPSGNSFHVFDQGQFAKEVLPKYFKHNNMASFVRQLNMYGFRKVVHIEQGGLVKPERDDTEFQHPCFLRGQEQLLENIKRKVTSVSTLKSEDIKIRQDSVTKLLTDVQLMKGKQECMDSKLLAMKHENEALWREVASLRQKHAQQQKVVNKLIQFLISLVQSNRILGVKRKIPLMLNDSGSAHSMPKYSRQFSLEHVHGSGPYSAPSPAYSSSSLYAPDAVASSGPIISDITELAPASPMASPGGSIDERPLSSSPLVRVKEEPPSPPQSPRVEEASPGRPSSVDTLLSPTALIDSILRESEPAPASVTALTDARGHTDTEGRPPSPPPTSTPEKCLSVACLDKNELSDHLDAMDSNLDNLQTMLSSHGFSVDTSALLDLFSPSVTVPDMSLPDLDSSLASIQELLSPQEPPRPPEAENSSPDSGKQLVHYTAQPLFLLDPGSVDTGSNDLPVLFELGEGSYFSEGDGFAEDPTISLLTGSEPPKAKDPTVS
# Method in brief: as §1
# SPIC = target: T8, SPIC (Homo sapiens, UniProt Q8N5J4 1-248); settings: protein: recombinant; tags: N-terminal GST; dsDNA, one strand shown
# T8 sequence: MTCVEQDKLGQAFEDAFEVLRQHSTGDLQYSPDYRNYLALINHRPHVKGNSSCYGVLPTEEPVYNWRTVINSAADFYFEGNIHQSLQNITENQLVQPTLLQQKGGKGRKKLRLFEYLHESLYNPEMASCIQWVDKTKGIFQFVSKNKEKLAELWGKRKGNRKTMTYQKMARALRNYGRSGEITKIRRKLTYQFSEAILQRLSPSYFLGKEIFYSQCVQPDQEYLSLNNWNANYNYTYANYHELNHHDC
# Method in brief: as §1
# ELF4 = ELF4 (Homo sapiens, UniProt Q99607 1-663); settings: protein: recombinant; tags: N-terminal GST; dsDNA, one strand shown
# ELF4, sequence (Q99607 whole entry): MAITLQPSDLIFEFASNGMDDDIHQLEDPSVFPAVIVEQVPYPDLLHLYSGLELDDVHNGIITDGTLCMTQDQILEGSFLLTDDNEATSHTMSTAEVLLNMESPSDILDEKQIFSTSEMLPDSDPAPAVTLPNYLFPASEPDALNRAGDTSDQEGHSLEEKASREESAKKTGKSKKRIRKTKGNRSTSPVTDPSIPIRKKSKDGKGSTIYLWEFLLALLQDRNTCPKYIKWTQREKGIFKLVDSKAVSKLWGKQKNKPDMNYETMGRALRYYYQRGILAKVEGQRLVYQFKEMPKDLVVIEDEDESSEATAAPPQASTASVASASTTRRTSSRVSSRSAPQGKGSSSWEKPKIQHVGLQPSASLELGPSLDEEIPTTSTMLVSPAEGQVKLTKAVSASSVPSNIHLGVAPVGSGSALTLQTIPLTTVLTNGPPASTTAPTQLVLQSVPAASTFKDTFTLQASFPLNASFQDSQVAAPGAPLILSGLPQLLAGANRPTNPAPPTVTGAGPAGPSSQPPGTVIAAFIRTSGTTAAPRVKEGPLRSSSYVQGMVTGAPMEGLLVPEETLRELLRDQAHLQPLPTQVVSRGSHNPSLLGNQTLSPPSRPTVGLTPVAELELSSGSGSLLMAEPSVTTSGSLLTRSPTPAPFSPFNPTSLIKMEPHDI
# Method in brief: as §1
# ELK4 = target: T9, ELK4 (Homo sapiens, UniProt P28324-2 1-405); settings: protein: recombinant; tags: N-terminal GST; dsDNA, one strand shown
# T9 sequence: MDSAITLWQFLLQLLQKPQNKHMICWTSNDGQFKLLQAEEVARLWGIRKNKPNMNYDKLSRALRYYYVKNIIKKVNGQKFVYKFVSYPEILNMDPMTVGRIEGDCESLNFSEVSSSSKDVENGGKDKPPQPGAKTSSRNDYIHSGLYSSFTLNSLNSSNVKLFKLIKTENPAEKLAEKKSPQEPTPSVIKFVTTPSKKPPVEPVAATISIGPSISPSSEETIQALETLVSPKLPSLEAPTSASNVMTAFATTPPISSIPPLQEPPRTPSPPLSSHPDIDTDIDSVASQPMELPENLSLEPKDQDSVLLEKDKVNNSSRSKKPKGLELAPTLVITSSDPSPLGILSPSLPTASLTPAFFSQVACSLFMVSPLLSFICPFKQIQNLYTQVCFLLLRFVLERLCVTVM
# Method in brief: as §1
# ETV2 = target: T10, ETV2 (Homo sapiens, UniProt O00321 1-342); settings: protein: recombinant; tags: N-terminal GST; dsDNA, one strand shown
# T10 sequence: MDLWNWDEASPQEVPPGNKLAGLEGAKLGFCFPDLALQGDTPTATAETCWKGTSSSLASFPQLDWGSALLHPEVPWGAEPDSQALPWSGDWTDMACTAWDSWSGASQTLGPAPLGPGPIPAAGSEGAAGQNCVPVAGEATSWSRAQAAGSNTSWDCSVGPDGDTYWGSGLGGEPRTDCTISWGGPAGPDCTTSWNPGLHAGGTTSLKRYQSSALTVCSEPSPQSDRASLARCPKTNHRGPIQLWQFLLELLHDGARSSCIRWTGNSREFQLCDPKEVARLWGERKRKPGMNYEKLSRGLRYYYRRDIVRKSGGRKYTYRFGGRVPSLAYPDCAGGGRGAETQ
# Method in brief: as §1
# ELF3 = target: T11, ELF3 (Homo sapiens, UniProt P78545 1-371); settings: protein: recombinant; tags: N-terminal GST; dsDNA, one strand shown
# T11 sequence: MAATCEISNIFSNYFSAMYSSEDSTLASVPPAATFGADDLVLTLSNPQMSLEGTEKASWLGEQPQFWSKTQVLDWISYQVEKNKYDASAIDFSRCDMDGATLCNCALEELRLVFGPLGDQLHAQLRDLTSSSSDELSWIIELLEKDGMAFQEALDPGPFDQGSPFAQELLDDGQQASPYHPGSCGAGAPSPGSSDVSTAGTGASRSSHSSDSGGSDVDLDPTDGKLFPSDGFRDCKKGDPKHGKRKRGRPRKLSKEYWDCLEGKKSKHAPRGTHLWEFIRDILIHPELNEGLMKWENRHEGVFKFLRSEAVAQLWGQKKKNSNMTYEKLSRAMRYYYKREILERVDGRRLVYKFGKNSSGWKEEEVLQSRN
# Method in brief: as §1
# CRX = CRX (Homo sapiens, UniProt O43186 1-299); settings: protein: recombinant; tags: N-terminal GST; dsDNA, one strand shown
# CRX, sequence (O43186 whole entry): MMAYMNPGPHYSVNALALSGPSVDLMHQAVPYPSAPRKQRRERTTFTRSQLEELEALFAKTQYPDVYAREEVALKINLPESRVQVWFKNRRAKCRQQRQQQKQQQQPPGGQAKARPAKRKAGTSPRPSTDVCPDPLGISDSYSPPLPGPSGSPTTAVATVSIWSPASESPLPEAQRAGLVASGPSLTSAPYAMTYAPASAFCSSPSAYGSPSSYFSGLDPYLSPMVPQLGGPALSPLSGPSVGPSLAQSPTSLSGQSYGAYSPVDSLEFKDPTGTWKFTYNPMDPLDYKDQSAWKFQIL
# Method in brief: as §1
# ETV1 = ETV1 (Homo sapiens, UniProt P50549 1-477); settings: protein: recombinant; tags: N-terminal GST; dsDNA, one strand shown
# ETV1, sequence (P50549 whole entry): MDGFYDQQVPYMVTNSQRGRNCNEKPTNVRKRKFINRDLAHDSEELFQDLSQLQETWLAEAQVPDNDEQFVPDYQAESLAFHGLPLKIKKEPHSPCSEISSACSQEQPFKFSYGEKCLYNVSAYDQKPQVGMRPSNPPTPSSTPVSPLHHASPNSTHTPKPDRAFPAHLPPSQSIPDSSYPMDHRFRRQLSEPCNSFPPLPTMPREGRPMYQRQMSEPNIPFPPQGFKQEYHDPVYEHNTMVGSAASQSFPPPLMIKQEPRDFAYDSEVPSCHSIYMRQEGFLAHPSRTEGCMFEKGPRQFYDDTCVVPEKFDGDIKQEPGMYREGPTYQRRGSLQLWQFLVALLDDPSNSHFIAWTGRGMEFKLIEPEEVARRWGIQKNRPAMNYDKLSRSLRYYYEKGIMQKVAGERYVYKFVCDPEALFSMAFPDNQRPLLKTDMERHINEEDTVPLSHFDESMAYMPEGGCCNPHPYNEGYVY
# Method in brief: as §1
sequence,measurement,setting,value
ACCAAT,binding signal,FLI1,"1.35 fold enrichment (6-mer frequency, TF over GST control)"
same,binding signal,ELK1,"1.34 fold enrichment (6-mer frequency, TF over GST control)"
same,binding signal,GABPA,"1.4 fold enrichment (6-mer frequency, TF over GST control)"
same,binding signal,ERG,"1.29 fold enrichment (6-mer frequency, TF over GST control)"
same,binding signal,ELF1,"1.34 fold enrichment (6-mer frequency, TF over GST control)"
same,binding signal,EHF,"1.28 fold enrichment (6-mer frequency, TF over GST control)"
same,binding signal,SPI1,"1.3 fold enrichment (6-mer frequency, TF over GST control)"
same,binding signal,SPIB,"1.35 fold enrichment (6-mer frequency, TF over GST control)"
same,binding signal,ELK3,"1.34 fold enrichment (6-mer frequency, TF over GST control)"
same,binding signal,FEV,"1.25 fold enrichment (6-mer frequency, TF over GST control)"
same,binding signal,ETV5,"1.24 fold enrichment (6-mer frequency, TF over GST control)"
same,binding signal,HSF1,"1.16 fold enrichment (6-mer frequency, TF over GST control)"
same,binding signal,SPIC,"1.31 fold enrichment (6-mer frequency, TF over GST control)"
same,binding signal,ELF4,"1.38 fold enrichment (6-mer frequency, TF over GST control)"
same,binding signal,ELK4,"1.35 fold enrichment (6-mer frequency, TF over GST control)"
same,binding signal,ETV2,"1.13 fold enrichment (6-mer frequency, TF over GST control)"
same,binding signal,ELF3,"1.28 fold enrichment (6-mer frequency, TF over GST control)"
same,binding signal,CRX,"1.16 fold enrichment (6-mer frequency, TF over GST control)"
same,binding signal,ETV1,"1.3 fold enrichment (6-mer frequency, TF over GST control)"
